Only some compounds are listed: those with a hit (about 4.5% of all), similar ones and a draw of the others.
hgDAF12 agonist – H. glycines DAF-12 receptor agonists, primary screen, cell-based, luminescence, HEK293, GAL4 fusion, UAS-luciferase | 1.8% of 370,000 active | activation, % at 6.8 µM | Nuclear hormone receptor DAF-12 (Heterodera glycines), GAL4 fusion | HEK293 GAL4-hgDAF12 UAS-luciferase reporter, agonist luminescence; normalized to butyrate control;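 active = activation above a cutoff set at the mean of all screened compounds plus 3 SD, cut at about 10% in these data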
FXN GAA850 act – FXN promoter activators, primary screen, cell-based, luciferase luminescence, HEK293 lucGAA850 | HEK293 lucGAA850 FXN promoter luciferase reporter, 24 h; percent of 10 µM SAHA response | activation, % at 6 µM | 0.56% of 360,000 active | AID 540364, 2011;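 active = activation above the average of all compounds screened plus 3 SD, cutoff fixed separately per campaign, cut at about 7.5% in these data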
hcDAF12 agonist – H. contortus DAF-12 nuclear receptor activators, primary screen, cell-based, luminescence, HEK293, lit1-tk-luc reporter; HEK293 hcDAF-12 lit1-tk-luc reporter; 0% DMSO, 100% Δ7-dafachronic acid; activation, % at 6.8 µM; 1.4% of 370,000 active; AID 652067, 2013;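 active = activation above the mean of all tested compounds plus 3 SD, cut at about 5.5% in these data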
DAX1 inh-1 – DAX1 (NR0B1) inhibitors, primary screen, cell-based, HEK293, Gal4-DAX1, luciferase luminescence. HEK293 Gal4-DAX1 luciferase reporter. AID 504766, 2011. inhibition, % at 6.75 µM. Nuclear receptor subfamily 0 group B member 1 (Homo sapiens), P51843. 0.99% of 340,000 active;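 active = inhibition above the mean over all tested compounds plus 3 SD, cut at about 4.2% in these data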;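 also: inhibition shows as a rise in luminescence from relieved DAX1 repression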
DAX1 inh-2 – DAX1 (NR0B1) inhibitors on StAR promoter, primary screen, cell-based, luminescence, SF-1 (NR5A1), full-length DAX-1. HEK293T StAR-luciferase reporter, SF-1/DAX-1 repression relief. inhibition, % at 6.8 µM. AID 652010, 2013. 1.1% of 370,000 active;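 active = inhibition above the mean over all tested compounds plus 3 SD, cut at about 3.6% in these data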;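 also: higher inhibition means more luminescence from relief of DAX-1 repression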
ssDAF-12 act – S. stercoralis DAF-12 nuclear receptor activators, primary screen, cell-based, luminescence, HEK293, GRIP1 co-expression, lit1-tk-luc | HEK293 ssDAF-12/GRIP1 lit1-tk-luc reporter; % of 3 µM dafachronic acid response | 1% of 370,000 active | Nuclear hormone receptor DAF-12 (Strongyloides stercoralis) | AID 652126, 2013 | activation, % at 6.8 µM;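 active = activation above the mean over all tested compounds plus 3 SD, cut at about 0.9% in these data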
LXRb hcDAF ctr – LXR agonists, Gal4 luciferase reporter, confirmation, counter-screen for hcDAF-12 agonist project, cell-based, luminescence, HEK293, H. contortus campaign | shares compounds with hcDAF12 agonist | HEK293 Gal4-LXR tk-luc reporter, 24 h; normalized: DMSO 0%, positive control 100% | activation, % at 6.8 µM | 3,400 tested, under 10 active | AID 743027, 2013;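 active = mean percent activation of the reporter above a cutoff set as the average over tested compounds plus their standard deviation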
Target sequence (P55055 whole entry, looked up, the tested form may be a part): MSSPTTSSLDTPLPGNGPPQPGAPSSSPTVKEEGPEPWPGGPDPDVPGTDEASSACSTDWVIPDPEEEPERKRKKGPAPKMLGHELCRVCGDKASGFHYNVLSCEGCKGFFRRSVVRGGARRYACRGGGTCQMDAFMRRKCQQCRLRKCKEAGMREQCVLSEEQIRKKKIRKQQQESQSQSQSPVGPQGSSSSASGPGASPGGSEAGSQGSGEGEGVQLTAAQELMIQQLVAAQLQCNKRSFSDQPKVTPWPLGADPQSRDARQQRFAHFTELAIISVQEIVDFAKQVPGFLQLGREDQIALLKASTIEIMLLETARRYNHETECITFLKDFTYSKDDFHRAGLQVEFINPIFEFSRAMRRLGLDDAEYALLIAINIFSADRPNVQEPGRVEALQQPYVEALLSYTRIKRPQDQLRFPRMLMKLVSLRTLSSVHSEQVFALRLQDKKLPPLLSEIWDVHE
hcDAF12 conf – H. contortus DAF-12 receptor agonists, confirmation, cell-based, luminescence, HEK293, lit1-tk-luc, triplicate; 61% of 3,400 active; AID 743032, 2013; shares compounds with hcDAF12 agonist; HEK293 hcDAF-12 lit1-tk-luc reporter; % of Δ7-dafachronic acid response; activation, % at 6.8 µM;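 active = mean activation across triplicate tests above the threshold derived from the earlier primary screen, cut at about 5.5% in these data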
Hits are given with their value; - = inactive; . = no result given.

SMILES | hgDAF12 agonist | FXN GAA850 act | hcDAF12 agonist | DAX1 inh-1 | DAX1 inh-2 | ssDAF-12 act | LXRb hcDAF ctr | hcDAF12 conf
COC(=O)C[C@H]1CC[C@@H]2[C@@H](COc3ccc(NC(=O)Nc4cccc(C)c4)cc3C(=O)N2C)O1 | - | . | - | . | - | - | . | .
CCc1cc2c(NC(Cc3c[nH]c4ccccc34)C(=O)O)nc(C)nc2s1 (configuration not stated) | - | - | - | - | - | - | . | .
COC(=O)[C@]12C[C@H](CC(=O)N3CCCC3)C(=O)N(CCC3=CCCCC3)C1=C[C@H](C(C)C)O[C@@H]2C1CC1 | - | . | - | . | - | - | . | .
C[C@H](O)[C@@H]1C(=O)N2CCc3c([nH]c4c(-c5ccc6c(c5)OCO6)cccc34)[C@@H]2C[C@@H]1N(C)C(=O)c1ccccc1F | - | . | - | . | - | - | . | .
Cc1ccc(Nc2nc(=O)c3cccnc3s2)cc1 | - | - | 11 | - | - | 1.3 | - | 9.3
COc1cccc(-n2c(Cc3cc(=O)[nH]c(=O)[nH]3)nnc2SCC(=O)N2CCCCC2)c1 | - | - | 8.3 | - | - | - | - | -
NNc1nc(-c2ccccc2Cl)nc2sc3c(c12)CCCC3 | - | - | 8.3 | - | - | - | - | 7.7
C[C@H]1C(=O)N2[C@@H](C[C@]3(c4c[nH]c5ccccc45)c4ccccc4N(S(=O)(=O)c4ccccc4)[C@H]23)C(=O)N1C | - | . | 6.8 | . | . | - | - | -
CN(c1ccccc1)S(=O)(=O)c1ccc(C(=O)Nc2ncccc2O)cc1 | - | - | - | - | - | - | . | .
O=C(/C(=C(\[O-])c1ccccc1)[n+]1ccc2ccccc2c1)c1ccc(Cl)cc1 | - | - | 9.8 | - | - | - | - | -
CCN1CC(CN(C)Cc2nc(-c3ccc(C(F)(F)F)cc3)oc2C)CC1=O (configuration not stated) | - | - | - | - | - | - | . | .
CC(=O)/C(N=Nc1cc(C)ccc1O)=C(\C)O | - | - | 9.2 | - | - | - | - | 6.3
Cc1occc1C(=O)N=Nc1c(O)n(C)c2ccccc12 | 16.8 | - | 14.7 | - | - | 1.0 | - | 15.3
Cc1cc(/C=C2\Cc3ccccc3C2=O)c(C)n1-c1ccccc1 | - | - | 9.0 | - | - | - | - | -
CC1CCCCC1NC(=O)CC1Oc2ccccc2NC1=O (configuration not stated) | - | - | - | - | - | - | . | .
C/C(CC(=O)Nc1ccccn1)=N\NC(=O)c1ccccc1O | - | - | 11 | - | - | 1.0 | - | 9.1
COc1cccc(C(=O)Nc2nnc(-c3ccc(OC)cc3OC)s2)c1 | - | - | - | - | - | - | . | .
COc1ccccc1NC(=S)OC1CCC12CCC(c1ccccc1)CC2 (configuration not stated) | - | . | - | . | - | - | . | .
Cc1ccc(O)c(-c2cc(-c3ccc(F)cc3)no2)c1 | 19.6 | - | 18.6 | 7.7 | - | 4.0 | - | 18.1
CC(=O)c1c(C)[nH]c(C(=O)Nc2ccc(S(=O)(=O)N(C)C)cc2)c1C | - | - | - | - | - | - | . | .
N#CN1CCC(NS(=O)(=O)c2ccc(F)cc2)C1 (configuration not stated) | - | . | - | . | . | - | . | .
O=C(/C=C/c1ccco1)Nc1nc(-c2ccccn2)cs1 | - | - | - | - | - | - | . | .
Cc1ccc(NN=C2c3ccccc3-c3ccccc32)cc1 | - | - | 11 | - | - | - | - | 9.0

Screening data as filed in PubChem.
